Compound activity: PubChem BioAssay, ICCB-Longwood Screening Facility, Harvard Medical School
MbtI inh – MbtI salicylate synthase inhibition. purified MbtI enzyme, fluorescence intensity read-out. 0.89% of 100,000 active. inhibition, % (test concentration not listed); in the data active = inhibition mostly above about 56%, no sharp cut-off; inactive = mostly below about 77%
Mtb MenB inh – blocks the Mycobacterium tuberculosis MenB enzyme; AID 540299; 0.43% of 100,000 active; inhibition, % (concentration not given with the values); P9WNP5; MenB enzyme assay, absorbance read-out; in the data active = inhibition above about 21%, passing the limit was not always enough
Target sequence (P9WNP5 whole entry, looked up): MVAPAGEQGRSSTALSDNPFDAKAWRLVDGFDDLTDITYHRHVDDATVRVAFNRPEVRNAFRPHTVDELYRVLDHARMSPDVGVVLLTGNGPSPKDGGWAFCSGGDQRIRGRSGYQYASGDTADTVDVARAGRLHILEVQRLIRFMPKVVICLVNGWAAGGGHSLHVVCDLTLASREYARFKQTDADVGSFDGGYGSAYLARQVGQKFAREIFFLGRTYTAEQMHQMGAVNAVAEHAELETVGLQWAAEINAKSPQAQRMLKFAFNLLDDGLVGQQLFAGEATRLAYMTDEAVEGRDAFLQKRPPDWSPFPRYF
Polio RdRp inh – inhibitors of poliovirus RNA polymerase binding and polymerization | P03300 | poliovirus polymerase elongation, fluorescence polarization; hits give low values | 0.66% of 150,000 active | % elongation, % (compound at 16.7 µg/mL); in the data active = % elongation below about 90%
AID504770 – growth inhibitors of E. coli YBA685 in a screen for V. cholerae RctB (chromosome II replication) inhibitors; E. coli YBA685 rctB-dependent plasmid, OD600 growth, 3 h; hits give low values; z-score (no concentration beside the values); 0.27% of 130,000 active; in the data active = z-score below about -2, passing the limit was not always enough
An asterisk follows results filed as active; / = no result shown. Sampled rows, rich in hits. Any-hit rate of the full collection: about 1.4%.

SMILES | MbtI inh | Mtb MenB inh | Polio RdRp inh | AID504770
Nn1c(Cc2ccccc2)n[nH]c1=S | 99* | -64 | 99 | -0.2
O=C(NOC(=O)c1cccs1)c1ccccc1 | 5 | -14 | 101 | -2.6*
CN(C)S(=O)(=O)c1cc(C(=O)NCCc2ccccc2)c(Cl)cc1Cl | / | / | / | 0.55
Cc1cc(C)c(C#N)c(=N)o1 | 109 | 1 | 55* | 0.1
COc1ccccc1/C=C1/C(=O)ON=C1C | 9 | -13 | 103 | -2.8*
O=C(O)CCCN1C(=O)S/C(=C\C=C\c2ccccc2)C1=O | / | / | / | -0.2
CCCCNC(=O)CCC(=O)NNc1nc2ccccc2c2nc(C)nn12 | / | / | 81* | /
CC(=O)NCCCc1[nH]n(-c2ccccc2)c(=O)c1NC(=O)c1ccccc1 | 21 | 10 | 87* | -0.1
N#Cc1sccc1CSc1ccc(Cl)cc1 | / | / | / | 0.8
O=S(=O)(c1ccc(S(=O)(=O)N2CCCC2c2ccc3c(c2)OCCCO3)cc1)N1CCCC1 (stereo not drawn) | 0 | 9 | 104 | -0.5
c1ccc(CN2CCCC(c3ccccc3)C2)cc1 (stereo not drawn) | -11 | / | / | -0.6
Cc1nn(-c2ccccc2)cc1/C=N/n1c(-c2ccncc2)n[nH]c1=S | 51* | -18 | 103 | -0.45
CCN(CC)Cn1c(=O)sc2ccccc21 | 27 | -35 | 103 | -0.5
Nc1nc(SC#CC(F)(F)F)ns1 | 51 | -19 | 85* | -4.9*
Cc1ccc(Cl)cc1N1CCN(C(CC(=O)O)C(=O)c2ccc(F)cc2)CC1 (stereo not drawn) | 7 | 31* | 70* | -0.05
CC(=O)Oc1c(O)ccc2c(C)cc(=O)oc12 | -1 | -6 | 102 | -0.6
FC(F)(F)c1cccc(CN2CCSCC2)c1 | -3 | -7 | 97 | -0.3
Cc1ccc(NC(=O)c2cc3c(Cl)nc4ccc(C)cc4c3s2)c(Cl)c1 | / | / | 63* | /
CC(=O)SCC(C)C(=O)O (stereo not drawn) | 1 | -18 | 103 | -0.65
Cc1ccc(OC(=O)c2ccno2)cc1 | / | / | / | 1.5
COCCn1c(C)cc(O)c(C(c2ccccc2)N2CCN(c3ccccc3)CC2)c1=O (stereo not drawn) | / | / | 85* | /
NCCSc1n[nH]c(=O)[nH]c1=O | 8 | -16 | 100 | -0.1
